An excerpt weighted towards active compounds, which were near 1.4% of everything screened.
V-ATPase pH = regulators of yeast V-ATPase proton transport; S. cerevisiae, pHLuorin cytosolic pH fluorescence; response, % at 10 µM; 0.37% of 350,000 active; AID 504577; in the data active means response mostly above about 7.3%, no sharp cut-off; inactive means mostly below about 5.4%; further: actives read high
H9c2 protect = modulators protecting cardiomyocytes from myocardial damage. H9c2 cardiomyocytes, H2O2 injury protection, ATPLite, 2 h. protection from H2O2 cell death, % at 20 µM. 0.63% of 360,000 active. AID 588492;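 active means compounds giving at least 50% protection of heart cells from peroxide-induced death in the single-dose screen, raw or plate-pattern-corrected value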;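 further: 0% = DMSO wells with peroxide and 100% = DMSO wells without peroxide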
MIN6 prolif-1 = induces beta-cell replication in MIN6 cells | AID 2380 | proliferation, % at 10 µM | MIN6 cells proliferation, ATPlite luminescence, 48 h; cells starved in 0.2% serum; 100% = growth in 10% serum | 0.29% of 330,000 active;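 active means compounds whose signal lies at least 3.5 SD above the mean of all wells on their plate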;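 further: 0% = DMSO-treated cells in low-serum medium and 100% = 10% serum control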
Yeast superoxide = yeast age-related superoxide inhibition as caloric restriction mimetic; 0.18% of 330,000 active; superoxide response (% of plate mean), % at 10 µM; S. cerevisiae aged cells, superoxide DHE fluorescence; active compounds read low; AID 2690;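 active means superoxide response under a set limit, about three screen SD below normal, cut at about 65% in these data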;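 further: yeast aged for seven days with compound at 30 °C before DHE staining; 100% = average MFI of all compound-treated wells on the plate with controls excluded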
HSV augment = HSV replication enhancement; HSV replication augmentation in cells, fold increase; maximum fold increase; 0.005% of 220,000 active; AID 1956; in the data active means maximum fold increase above about 1.5; inconclusive means no clear call, values can overlap the other calls; tested in PC3 cells
p-CIP stab down = compounds decreasing mouse p/CIP protein stability | Q05BA5 | F442A p/CIP-EGFP cells, EGFP fluorescence, 16 h | decrease of EGFP signal, % at 10 µM | 0.01% of 290,000 active | AID 1984;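 active means EGFP signal decrease of at least 30% at 10 µM or well 3 SD below plate mean, unless failing retest; inactive means the rest, including hits failing retest or dose response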
MIN6 prolif-2 = confirmation of inducers of beta-cell replication in MIN6 cells. 920 tested, under 10 active. AID 463095. MIN6 beta-cell proliferation, ATPlite luminescence, 48 h; cells kept in 0.2% serum; scaled between 0.2% and 10% serum. shares compounds with MIN6 prolif-1. proliferation increase, % at 50 µM;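 active means proliferation increase above 40% at any of the four tested concentrations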
Starred values were filed as active, the others as inactive; i = inactive; ? = inconclusive; / = not tested or not shown.

SMILES	V-ATPase pH	H9c2 protect	MIN6 prolif-1	Yeast superoxide	HSV augment	p-CIP stab down	MIN6 prolif-2
O=c1oc2ccccc2c(O)c1C(c1ccccn1)c1c(O)c2ccccc2oc1=O	-0.4	1.8	8.0*	105.7	i	10.8	-4.5
COC(=O)C(=O)N1CC2(C)CNCC(C)(C1)C2=O	-4.7	-3.9	-1.4	96.5	i	-9.1	/
CC[C@H]1CN2CC[C@@]3(C(=O)Nc4ccccc43)[C@@H]2C[C@@H]1/C(=C\OC)C(=O)OC	/	1.8	-3.6	115.3	i	/	/
CN1C(=O)NC(=O)/C(=C/c2ccc([N+](=O)[O-])s2)C1=O	129.8*	-0.3	-4.1	93.4	i	-19.9	/
CC1CN1P(=O)(Oc1ccccc1)N1CC1C (stereo unspecified)	3.9	-1.9	/	/	/	/	/
CCOC(=O)c1cncn1[C@H](C)c1ccccc1	/	/	-6.4	93.4	i	3.8	/
CCC1(OC(=O)c2ccccc2)CC(C)N(C)CC1C (stereo unspecified)	-1.4	2.5	7.0*	99.1	/	-7.1	-2.9
CC(Cc1ccccc1)NC(=O)/C=C/C(=O)O (stereo unspecified)	/	-4.2	7.3*	98.4	i	-1.9	0.0
Cn1c(O)c(C=NCCOc2ccc(Cl)cc2)c(=O)n(C)c1=O	1.1	10.8	-1.3	106.1	i	-0.1	/
COc1ccc(N2C(=O)NC(=O)/C(=C\c3ccccc3[N+](=O)[O-])C2=O)cc1	0.4	-3.2	-3.9	110.1	i	1.5	/
Cc1cccc(C)c1-n1nnnc1C(C1CC1)N1CCC2(CC1)C(=O)NCN2c1ccccc1 (stereo unspecified)	/	13.3	/	/	/	/	/
c1ccc(P(c2ccccc2)c2ccccn2)cc1	-4.4	1.9	5.8*	105.5	i	-13.3	-1.7
O=C1NC(=O)N(c2ccccc2)C(=O)/C1=C\c1ccc([N+](=O)[O-])s1	135.9*	/	-6.4	110.9	i	-24.8	/
CNC(=O)O/N=C/c1nn(C(=O)C(C)(C)C)cc1Br	-0.1	3.3	5.1*	104.0	i	-11.3	-2.2
C[C@]12C[C@H](O)[C@@H](O)CC1=CCC1C2CC[C@@]2(C)C1CC[C@@H]2O (stereo partly specified)	-2.6	3.6	-0.1	75.0	/	/	/
O=C(N/N=C/c1c(O)n(Cc2ccco2)c(=O)[nH]c1=O)c1ccccc1O	-2.2	-6.3	8.0*	115.5	i	-4.9	-5.3
CCOC(=O)C(c1c(O)c2ccccc2oc1=O)c1c(O)c2ccccc2oc1=O	/	7.8	/	/	/	/	/
CCOC(=O)c1c(-n2c(C)cc(C=C3C(=O)NC(=O)NC3=O)c2C)sc2c1CCCC2	1.0	-0.4	-0.7	104.3	/	0.8	/
NCCCCCC(=O)OC1N=C(c2ccccc2Cl)c2cc(Br)ccc2NC1=O (stereo unspecified)	-0.5	2.4	-5.1	97.0	i	-2.9	/
CCCCC(=O)N/N=C/c1c(O)n(Cc2ccco2)c(=O)[nH]c1=O	-0.9	5.8	-2.1	84.4	i	-4.1	/
COc1cc2ccc(=O)oc2c2ccoc12	-1.0	3.5	11.7*	97.7	i	8.9	0.5
Cn1c(O)c(C=NCCN2CCN(C(=O)c3ccccc3)CC2)c(=O)n(C)c1=O	-0.1	11.9	9.6*	92.5	i	-7.8	0.9
Cc1cccc(N2C(=O)NC(=O)/C(=C\c3cc(C)n(-c4sc5c(c4C#N)CCCC5)c3C)C2=O)c1C	0.7	-12.1	-3.8	46.0*	?	-13.7	/
COc1ccc(OC)c(N2C(=O)NC(=O)/C(=C\c3ccc([N+](=O)[O-])s3)C2=O)c1	133.0*	-14.3	-6.3	101.6	i	-9.7	/
Cc1ccc(-n2c(-c3cccs3)nc3ccccc3c2=O)cc1	/	3.7	9.3*	102.1	/	-17.9	-3.5
CN1C(=O)NC(=O)/C(=C/c2ccc([N+](=O)[O-])o2)C1=O	3.0	/	-0.3	91.9	i	-11.1	/
COc1cc2occc2c2oc(=O)ccc12	1.4	2.2	-0.8	97.1	i	-5.5	/
COC12CCC3(CC1C(C)(O)C(C)(C)C)[C@H]1Cc4ccc(O)c5c4[C@@]3(CCN1CC1CC1)C2O5 (stereo partly specified)	1.9	3.3	-2.3	96.3	/	/	/
C=CC[C@@H](CC/C=C/C=C/CC/C=C\[C@@H]1CSC([C@@H]2C[C@@H]2C)=N1)OC	-1.8	-10.1	-5.0	74.9	/	/	/

Bioassay records from PubChem BioAssay.
